# In PubChem BioAssay (Tox21):
# Values joined by “and” are separate entries in the source; they are usually repeats but may differ in a detail not shown here. Equal entries are not always repeated. A number with no mark means an inactive call. A call without a number means that no potency is given here. Active and inactive are the calls of the source. Unless noted, calls follow the shape of the dose curve; as a rule, active = well fitted curve in the direction sought with a large enough effect in the repeat runs; inconclusive = weak or mixed curves; inactive = no such curve, though single readings can be large; an effect the other way counts as inactive or inconclusive.
# How the values were obtained:
# [1] = qHTS assay to identify small molecule antagonists of the thyroid receptor (TR) signaling pathway - cell viability counter screen (AID 743064); also: nearly all actives have a fitted effect of over 50% in size
# How it was run: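 Same-well viability check: GH3.TRE-Luc cells stimulated with 1 nM T3 alongside test compound for 23.5 h, followed by CellTiter-Fluor fluorescence.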
# [2] = qHTS assay to identify small molecule antagonists of the thyroid receptor (TR) signaling pathway (AID 743065); also: series mostly up to about 70 µM; nearly all actives have a fitted effect of over 55% in size
# How it was run: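 Antagonism measured as loss of luciferase signal in GH3 cells stably carrying a TRE-luciferase reporter, co-treated with compound and T3 (1 nM final) for 23.5 h at 37 C. Viability was read in the same well by CellTiter-Fluor.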
# [3] = system: thyroid hormone receptor (rat, GH3 cells); test: qHTS assay to identify small molecule agonists of the thyroid receptor (TR) signaling pathway (AID 743066; calls by dose curve)
# [4] = target: Estrogen receptor (Homo sapiens) (UniProt P03372); test: qHTS assay to identify small molecule antagonists of the estrogen receptor alpha (ER-alpha) signaling pathway (AID 743069; active = well fitted curve in the direction sought with a large enough effect in the signal ratio in the repeat runs, not every such curve was filed as active; inconclusive = weak or mixed curves, or effect the other way; inactive = no such curve, though single readings can be large or run the other way; the % refers to the signal ratio)
# Estrogen receptor (Homo sapiens), sequence (P03372 whole entry, looked up): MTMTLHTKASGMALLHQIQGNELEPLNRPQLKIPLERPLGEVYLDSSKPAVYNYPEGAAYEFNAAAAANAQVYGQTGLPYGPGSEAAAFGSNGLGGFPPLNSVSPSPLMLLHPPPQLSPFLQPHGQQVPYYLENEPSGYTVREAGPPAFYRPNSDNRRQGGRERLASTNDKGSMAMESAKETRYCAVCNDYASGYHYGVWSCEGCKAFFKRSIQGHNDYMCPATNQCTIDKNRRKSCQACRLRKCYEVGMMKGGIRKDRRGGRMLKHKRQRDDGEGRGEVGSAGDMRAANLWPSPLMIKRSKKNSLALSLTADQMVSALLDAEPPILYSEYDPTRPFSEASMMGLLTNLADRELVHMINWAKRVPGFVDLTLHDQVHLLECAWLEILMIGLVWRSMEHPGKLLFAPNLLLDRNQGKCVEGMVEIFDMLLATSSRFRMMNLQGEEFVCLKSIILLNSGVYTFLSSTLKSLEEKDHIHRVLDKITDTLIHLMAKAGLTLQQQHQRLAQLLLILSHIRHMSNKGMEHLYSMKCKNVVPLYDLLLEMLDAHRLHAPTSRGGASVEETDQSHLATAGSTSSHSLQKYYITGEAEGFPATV
# How it was run: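 Compound effects are measured against 17beta-estradiol stimulation in HEK293 cells with a UAS-controlled beta-lactamase reporter for ER-alpha. Exposure lasts 18 hr at 37C; LiveBLAzer B/G FRET substrate follows for 2 hr at room temperature.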
# [5] = qHTS assay to identify small molecule antagonists of the estrogen receptor alpha (ER-alpha) signaling pathway - cell viability counter screen (AID 743074; calls by dose curve;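 also: HEK293 cells carrying ER-alpha-UAS-bla reporter stimulated with 17beta-estradiol; nearly all actives have a fitted effect of over 45% in size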)
# [6] = target: Estrogen receptor (Homo sapiens) (UniProt P03372); test: qHTS assay to identify small molecule agonists of the estrogen receptor alpha (ER-alpha) signaling pathway (AID 743075; calls by dose curve; also: potency is read from the fitted curve at half-maximal effect)
# [7] = target: Estrogen receptor (Homo sapiens) (UniProt P03372); test: qHTS assay to identify small molecule agonists of the estrogen receptor alpha (ER-alpha) signaling pathway using the BG1 cell line (AID 743079); also: nearly all actives have a fitted effect of over 20% in size; also: potency is read from the fitted curve at half-maximal effect
# [8] = qHTS assay to identify small molecule antagonists of the estrogen receptor alpha (ER-alpha) signaling pathway using the BG1 cell line (AID 743080; calls by dose curve;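 also: BG1 cells stimulated with 17beta-estradiol alongside compound; series mostly up to about 70 µM; nearly all actives have a fitted effect of over 25% in size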)
# How it was run: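 Luminescence from a 4×ERE-luciferase reporter in BG1-Luc-4E2 cells served as read-out. Cells, pre-cultured 5 days in stripped-serum phenol-red-free medium, were exposed to compound with 17beta-estradiol co-stimulation for 21.5 h at 37 C.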
# [9] = qHTS assay to identify small molecule antagonists of the estrogen receptor alpha (ER-alpha) signaling pathway using the BG1 cell line - cell viability counter screen (AID 743081);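 also: compound given together with 17beta-estradiol as the ER stimulus; series mostly up to about 70 µM; nearly all actives have a fitted effect of over 45% in size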
# Aromatase (Homo sapiens) = Aromatase (Homo sapiens) (UniProt P11511); test: qHTS assay to identify aromatase inhibitors (AID 743083); also: series mostly up to about 70 µM; nearly all actives have a fitted effect of over 55% in size
# Aromatase (Homo sapiens), sequence (P11511 whole entry, looked up): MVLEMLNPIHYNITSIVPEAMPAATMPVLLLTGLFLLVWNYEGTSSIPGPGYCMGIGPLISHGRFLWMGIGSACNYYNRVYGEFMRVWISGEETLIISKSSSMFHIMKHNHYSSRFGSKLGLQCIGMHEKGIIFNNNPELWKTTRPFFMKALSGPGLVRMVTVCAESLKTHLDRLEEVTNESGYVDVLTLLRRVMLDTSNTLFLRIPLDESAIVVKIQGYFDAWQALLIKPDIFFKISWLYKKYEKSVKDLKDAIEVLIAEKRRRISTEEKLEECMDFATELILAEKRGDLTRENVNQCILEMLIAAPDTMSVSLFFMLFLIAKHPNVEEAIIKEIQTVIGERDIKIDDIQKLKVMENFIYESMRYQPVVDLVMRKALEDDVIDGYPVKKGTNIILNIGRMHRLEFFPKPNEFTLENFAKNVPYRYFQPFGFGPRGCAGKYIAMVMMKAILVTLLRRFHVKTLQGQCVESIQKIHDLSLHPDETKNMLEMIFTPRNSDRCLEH
# [10] = target: Aryl hydrocarbon receptor (Homo sapiens) (UniProt P35869); test: qHTS assay to identify small molecule that activate the aryl hydrocarbon receptor (AhR) signaling pathway (AID 743085); also: nearly all actives have a fitted effect of over 15% in size; also: potency is read from the fitted curve at half-maximal effect;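 as to activation: HG2L7.5c1 human HepG2 liver cells with stably integrated DRE-driven firefly reporter; series mostly up to about 70 µM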
# Aryl hydrocarbon receptor (Homo sapiens), sequence (P35869 whole entry, looked up): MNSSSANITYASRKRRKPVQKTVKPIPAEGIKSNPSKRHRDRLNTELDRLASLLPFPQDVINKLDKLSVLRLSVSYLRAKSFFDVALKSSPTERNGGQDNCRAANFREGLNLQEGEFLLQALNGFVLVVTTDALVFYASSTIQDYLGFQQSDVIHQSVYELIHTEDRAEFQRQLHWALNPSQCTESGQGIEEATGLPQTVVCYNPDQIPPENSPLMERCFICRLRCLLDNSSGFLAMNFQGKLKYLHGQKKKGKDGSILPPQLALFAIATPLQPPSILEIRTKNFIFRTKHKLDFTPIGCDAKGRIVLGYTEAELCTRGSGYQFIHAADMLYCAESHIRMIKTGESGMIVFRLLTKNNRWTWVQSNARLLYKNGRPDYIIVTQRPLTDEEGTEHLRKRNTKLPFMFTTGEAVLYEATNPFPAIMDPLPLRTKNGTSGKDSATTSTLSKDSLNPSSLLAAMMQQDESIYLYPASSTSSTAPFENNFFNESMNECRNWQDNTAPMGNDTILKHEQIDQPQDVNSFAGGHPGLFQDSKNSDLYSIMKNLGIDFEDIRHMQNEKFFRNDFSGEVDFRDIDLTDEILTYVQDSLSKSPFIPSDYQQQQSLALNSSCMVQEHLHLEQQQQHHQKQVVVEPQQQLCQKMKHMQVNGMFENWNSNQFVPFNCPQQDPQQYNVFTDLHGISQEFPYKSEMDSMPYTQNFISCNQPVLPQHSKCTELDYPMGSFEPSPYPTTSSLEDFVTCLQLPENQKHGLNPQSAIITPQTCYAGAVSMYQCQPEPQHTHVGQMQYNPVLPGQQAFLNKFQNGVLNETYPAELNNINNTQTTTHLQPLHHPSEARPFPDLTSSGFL
# How it was run: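 Reporter assay in engineered HepG2 line HG2L7.5c1, whose plasmid carries twenty dioxin responsive elements upstream of firefly luciferase. Treatment lasted 24 h at 37C; ONE-Glo luminescence gauged induction.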
# [11] = qHTS assay to identify small molecule that activate the aryl hydrocarbon receptor (AhR) signaling pathway - cell viability counter screen (AID 743086);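 also: HepG2 liver cells carrying the AhR DRE luciferase reporter; series mostly up to about 70 µM; nearly all actives have a fitted effect of over 45% in size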
# How it was run: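 Cytotoxicity counter screen: CellTiter-Fluor signal (30 min, 37 C) in 4000 HepG2 cells/well carrying the DRE-luciferase reporter, following 24 h compound exposure at 37 C.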
# [12] = target: Peroxisome proliferator-activated receptor gamma (Homo sapiens) (UniProt P37231); test: qHTS assay to identify small molecule agonists of the peroxisome proliferator-activated receptor gamma (PPARg) signaling pathway (AID 743094; active = well fitted activation curve with a large enough effect in the signal ratio in the repeat runs, not every such curve was filed as active; inconclusive = weak or mixed curves, or effect the other way; inactive = no such curve, though single readings can be large or run the other way; the % refers to the signal ratio)
# Peroxisome proliferator-activated receptor gamma (Homo sapiens), sequence (P37231 whole entry, looked up): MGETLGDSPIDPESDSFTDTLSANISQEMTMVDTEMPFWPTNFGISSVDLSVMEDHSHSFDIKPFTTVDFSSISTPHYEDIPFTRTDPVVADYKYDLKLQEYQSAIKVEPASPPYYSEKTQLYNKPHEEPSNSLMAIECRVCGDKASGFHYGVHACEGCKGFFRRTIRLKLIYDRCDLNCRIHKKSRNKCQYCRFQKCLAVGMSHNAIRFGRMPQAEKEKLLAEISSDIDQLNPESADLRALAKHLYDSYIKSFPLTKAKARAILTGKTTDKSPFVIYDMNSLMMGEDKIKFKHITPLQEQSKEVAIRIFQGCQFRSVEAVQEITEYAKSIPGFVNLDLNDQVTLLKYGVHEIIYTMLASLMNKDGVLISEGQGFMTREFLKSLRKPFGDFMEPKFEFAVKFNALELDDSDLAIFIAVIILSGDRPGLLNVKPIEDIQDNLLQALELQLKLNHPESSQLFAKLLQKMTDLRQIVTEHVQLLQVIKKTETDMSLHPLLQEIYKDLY
# How it was run: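 Quantitative HTS agonist mode: stable HEK293H line with UAS-beta-lactamase reporter under PPARg control, 17 h compound exposure at 37C, fluorescence after 1 h FRET substrate loading at room temperature.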
# [13] = qHTS assay to identify small molecule antagonists of the peroxisome proliferator-activated receptor gamma (PPARg) signaling pathway - cell viability counter screen (AID 743194); also: nearly all actives have a fitted effect of over 55% in size
# How it was run: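 Viability was measured as CellTiter-Glo luminescence in GeneBLAzer PPARg UAS-bla HEK293H cells. These cells had been exposed 17 h at 37 C to compounds together with rosiglitazone at 50 nM final, with the beta-lactamase readout taken in the same wells.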
# [14] = qHTS assay for small molecule agonists of the antioxidant response element (ARE) signaling pathway - cell viability counter screen (AID 743203; calls by dose curve; also: nearly all actives have a fitted effect of over 55% in size)
# How it was run: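 Seeded at 2,000 cells/well, ARE-bla HepG2 cells were incubated 5 hrs before compound addition. After 16 hrs of treatment at 37C with 5% CO2, CellTiter-Glo reagent was added and luminescence read 30 min later.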
# [15] = qHTS assay for small molecule activators of the heat shock response signaling pathway - cell viability counter screen (AID 743209); also: nearly all actives have a fitted effect of over 50% in size
# How it was run: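 First, HSE-bla HeLa cells were seeded at 1500 cells/well and kept overnight at 37 C. Next, compounds were pinned in and incubated 5 h. After the FRET substrate step, CellTiter-Glo was added and luminescence read 30 min later.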
# [16] = qHTS assay for small molecule activators of the heat shock response signaling pathway (AID 743210; active = well fitted activation curve with a large enough effect in the signal ratio in the repeat runs, with a control signal flat, not every such curve was filed as active; inconclusive = weak or mixed curves; the % refers to the signal ratio;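 also: HeLa cells with beta-lactamase reporter driven by heat shock elements; series mostly up to about 63 µM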)
# How it was run: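 In HSE-bla HeLa cells, 5 h compound incubation (37 C) precedes addition of LiveBLAzer B/G substrate; after 2.5 h at room temperature, fluorescence intensity indicates reporter induction.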
# [17] = qHTS assay to identify aromatase inhibitors - cell viability counter screen (AID 743084)
# [18] = target: Peroxisome proliferator-activated receptor gamma (Homo sapiens) (UniProt P37231); test: qHTS assay to identify small molecule antagonists of the peroxisome proliferator-activated receptor gamma (PPARg) signaling pathway (AID 743191; calls by dose curve; also: series mostly up to about 63 µM; nearly all actives have a fitted effect of over 30% in size)
# How it was run: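 Beta-lactamase reporter under UAS control in HEK293H PPARg-bla cells; compound treatment 17 h at 37C. Read-out: fluorescence intensity after 1 h room-temperature incubation with LiveBLAzer B/G FRET substrate.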
# [19] = qHTS assay for small molecule agonists of the antioxidant response element (ARE) signaling pathway (AID 743202; active = well fitted activation curve with a large enough effect in the signal ratio in the repeat runs, not every such curve was filed as active; inconclusive = weak or mixed curves, or effect the other way; inactive = no such curve, though single readings can be large or run the other way; the % refers to the signal ratio)
# How it was run: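 An ARE-responsive beta-lactamase gene stably integrated in HepG2 cells serves as reporter. After 5 h plating and 16 h compound incubation at 37 C, fluorescence of the B/G FRET substrate was measured.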
smiles,measurement,setting,value
Cc1cc(C)c(N=Nc2c(O)c(S(=O)(=O)O)cc3cc(S(=O)(=O)O)ccc23)cc1C,"activity change, negative = cytotoxic",[1],-15.7% [at 8.44 µM]
same,"activity, negative = inhibition",[2],-3.21% [at 8.44 µM]
same,activation,[3],0.237% [at 8.08 µM]
same,"activity, negative = inhibition",[4],-5.6% [at 6.71 µM]
same,"activity, negative = cytotoxicity",[5],-15.7% [at 6.72 µM]
same,activation,[6],-3.26% [at 6.71 µM]
same,activation,[7],5.28% [at 8.47 µM]
same,"activity change, negative = inhibition",[8],-1.62% [at 8.47 µM]
same,"activity change, negative = cytotoxicity",[9],-6.97% [at 8.47 µM]
same,"activity, negative = inhibition",Aromatase (Homo sapiens),-5.99% [at 8.47 µM]
same,activation,[10],-3.38% [at 8.47 µM]
same,"viability change, negative = cytotoxic",[11],-19.3% [at 8.47 µM]
same,activation,[12],-9.42% [at 7.08 µM]
same,"activity change, negative = cytotoxicity",[13],-10.4% [at 5.95 µM]
same,"viability change, negative = cytotoxic",[14],-2.33% [at 8.36 µM]
same,"activity change, negative = cytotoxicity",[15],-2.28% [at 5.95 µM]
same,activation,[16],-0.565% [at 5.95 µM]
CCC(C)(CCCC(C)C)OC(C)=O (stereo unspecified),Potency,[1],inactive
same,Potency,[2],inactive
same,outcome,[3],inactive
same,Potency,[4],inactive
same,Potency,[5],inactive
same,Potency,[6],inactive
same,Potency,[7],inactive
same,outcome,[9],inactive
same,outcome,Aromatase (Homo sapiens),inactive
same,Potency,[17],inactive
same,Potency,[10],inactive
same,Potency,[11],inactive
same,Potency,[12],inactive
same,Potency,[18],inactive
same,outcome,[13],inactive
same,Potency,[19],inactive
same,outcome,[14],inactive
same,outcome,[15],inactive
CCCCN(CCC(=O)OCC)C(C)=O,Potency,[1],inactive
same,Potency,[2],inactive
same,outcome,[3],inactive
same,Potency,[4],inactive
same,Potency,[5],inactive
same,Potency,[6],inactive
same,Potency,[7],inactive
same,outcome,[9],inactive
same,outcome,Aromatase (Homo sapiens),inactive
same,Potency,[17],inactive
same,Potency,[10],inactive
same,Potency,[11],inactive
same,Potency,[12],inactive
same,Potency,[18],inactive
same,outcome,[13],inactive
same,Potency,[19],inactive
same,outcome,[14],inactive
same,outcome,[15],inactive
same,outcome,[16],inactive
CC[C@H]1OC(=O)[C@H](C)[C@@H](O[C@H]2C[C@@](C)(OC)[C@@H](O)[C@H](C)O2)[C@H](C)[C@@H](O[C@@H]2O[C@H](C)C[C@H](N(C)C)[C@H]2O)[C@](C)(OC)C[C@@H](C)C(=O)[C@H](C)[C@@H](O)[C@]1(C)O,Potency,[1],inactive
same,Potency,[2],inactive
same,outcome,[3],inactive
same,Potency,[4],inactive
same,Potency,[5],inactive
same,Potency,[6],inactive
same,Potency,[7],inactive
same,Potency,[8],inactive
same,outcome,Aromatase (Homo sapiens),inactive
same,Potency,[17],inactive
same,Potency,[10],inactive
same,Potency,[11],inactive
same,Potency,[12],inactive
same,Potency,[18],inactive
same,outcome,[13],inactive
same,Potency,[19],inactive
same,outcome,[14],inactive
same,outcome,[15],inactive
same,outcome,[16],inactive
C=CC(=O)OCCCl,Potency,[1],inactive
same,Potency,[2],inactive
same,outcome,[3],inactive
same,Potency,[4],inactive
same,Potency,[5],inactive
same,Potency,[6],inactive
same,Potency,[7],inactive
same,Potency,[8],inactive
same,outcome,[9],inactive
same,outcome,Aromatase (Homo sapiens),inactive
same,Potency,[17],inactive
same,Potency,[11],inactive
same,Potency,[12],inactive
same,Potency,[18],inactive
same,Potency,[19],inactive
same,outcome,[14],inactive
same,outcome,[15],inactive
same,outcome,[16],inactive
CC(C)(C)OC(=O)c1cccc(N)c1,Potency,[1],inactive
same,Potency,[2],inactive
same,outcome,[3],inactive
same,Potency,[4],inactive
same,Potency,[5],inactive
same,Potency,[6],56.4 µM [inconclusive] (active)
same,Potency,[7],31.4 µM (active)
same,outcome,[9],inactive
same,outcome,Aromatase (Homo sapiens),inactive
same,Potency,[17],inactive
same,Potency,[11],inactive
same,Potency,[12],inactive
same,Potency,[18],inactive
same,outcome,[13],inactive
same,Potency,[19],inactive
same,outcome,[14],inactive
same,outcome,[15],inactive
same,outcome,[16],inactive
CN1CC(=O)N/C1=N/C(=O)Nc1cccc(Cl)c1,Potency,[1],inactive
same,Potency,[2],inactive
same,outcome,[3],inactive
same,Potency,[4],inactive
same,Potency,[5],inactive
same,Potency,[6],inactive
same,Potency,[7],29.8 µM (active) and 5.31 µM (active)
same,outcome,[9],inactive
same,outcome,Aromatase (Homo sapiens),inactive
same,Potency,[17],inactive
same,Potency,[10],26.6 µM (active) and 1.68 µM (active)
same,Potency,[11],inactive
same,Potency,[12],inactive
same,Potency,[18],inactive
same,outcome,[14],inactive
same,outcome,[15],inactive
same,outcome,[16],inactive
